# Test results: PubChem BioAssay AID1851 (National Center for Advancing Translational Sciences (NCATS), 2009)
# The campaign covered roughly 16,000 compounds. About 2,600 (16%) were called active. Another 20% or so got no clear call; they are omitted. The call rests on the fitted dose curve; in most records, active means well fitted curve in the direction sought with a large enough effect; inconclusive means small, poorly fitted or top-dose-only effect, or effect the other way; inactive means no such curve, though single readings can be large or run the other way. Only a sample is shown. Peptide text beside a SMILES is read from it. * marks the point of attachment. PhAc = O=C(Cc1ccccc1)*; OBn = c1ccc(CO*)cc1
# Biological target: Cytochrome P450 2D6 (Homo sapiens) (UniProt P10635)
# Sequence (P10635 whole entry, looked up): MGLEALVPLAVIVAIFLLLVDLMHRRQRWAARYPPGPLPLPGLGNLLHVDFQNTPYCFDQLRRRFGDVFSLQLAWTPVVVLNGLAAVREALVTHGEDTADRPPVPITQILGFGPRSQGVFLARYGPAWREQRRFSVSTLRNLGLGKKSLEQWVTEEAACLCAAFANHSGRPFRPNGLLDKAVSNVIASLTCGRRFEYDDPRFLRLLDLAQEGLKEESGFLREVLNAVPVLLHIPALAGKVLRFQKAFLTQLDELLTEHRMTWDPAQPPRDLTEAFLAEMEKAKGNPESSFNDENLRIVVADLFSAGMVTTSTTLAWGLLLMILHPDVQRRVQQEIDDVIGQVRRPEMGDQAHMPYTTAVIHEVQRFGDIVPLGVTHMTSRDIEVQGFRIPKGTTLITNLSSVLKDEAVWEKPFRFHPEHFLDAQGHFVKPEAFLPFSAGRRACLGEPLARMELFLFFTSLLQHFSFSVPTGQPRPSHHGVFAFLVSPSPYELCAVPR
# Assay: Cytochrome panel assay with activity outcomes
# Conditions: recombinant CYP, pro-luciferin dealkylation, luminescence, p450-cyp2d6; series mostly up to 57.1 µM
# On the % scale 0 is the no-effect control and ±100 the full control effect.
SMILES,"activity, negative = inhibition",AC50
CCSc1nc2nc(C)cc(C)n2n1,–,inactive
COc1ccccc1CN1CCCC2(CCN(C(=O)c3cnccn3)CC2)C1,–,3.98 µM (active)
COc1cccc(N2CCN(C(=S)Nc3cccc(C)c3)CC2)c1,–,inactive
COc1ccc2c(c1)-c1ccccc1S(=O)(=O)N2C,–,inactive
CCCN(CCC)S(=O)(=O)c1ccc(C(=O)O)cc1,1.42% [at 25.6 µM] (inactive),–
Cc1ccc(C2/C(=C(/O)c3ccccc3)C(=O)C(=O)N2CCN2CCOCC2)o1 (stereo unspecified),–,inactive
COc1ccccc1C1/C(=C(/O)c2ccccc2)C(=O)C(=O)N1CCO (stereo unspecified),–,inactive
COc1ccc(CCn2c3c(c(=O)[nH]c2=O)C(NC(=O)c2cccs2)(C(F)(F)F)C(=O)N3)cc1OC (stereo unspecified),–,inactive
O=C(C1=C(O)C(=O)N(Cc2ccco2)C1c1ccccc1)c1cccs1 (stereo unspecified),–,inactive
O=C(NCC1CCCO1)c1cc(-c2ccc(Cl)cc2Cl)on1 (stereo unspecified),–,inactive
Cc1ccc(/C=C2\Sc3ccccc3C2=O)s1,–,15.8 µM (active)
CC[C@H]1C2=C3C(CC[C@H]4C(OCc5ccc(F)cc5C(F)(F)F)OC[C@](C)([C@@H]34)N(C(=O)OC(C)(C)C)C2)C(COC(C)=O)C1COC(C)=O (stereo partly specified),–,inactive
S=C1NC2=C(C(c3ccc(Br)cc3)N1)N1CCC2CC1 (stereo unspecified),–,inactive
Cc1ccc(S(=O)(=O)n2ccc(-c3cccc(OCc4c(F)cccc4Cl)c3)n2)cc1,–,inactive
N.N.O=C(O)C1(C(=O)O)CCC1.[Pt],–,inactive
COc1cc2nc(N(C)CCCNC(=O)[C@@H]3CCCO3)nc(N)c2cc1OC,–,inactive
N[C@@H](CO)C(=O)O,–,inactive
COc1ccc(OC)c(C(=O)CN2C(=O)NC(C)(c3ccccc3)C2=O)c1 (stereo unspecified),–,inactive
NC(N)=NCc1cccc(I)c1,–,15.8 µM (active)
CC(=O)O[C@]1(C(C)=O)CC[C@@H]2[C@@H]3C=C(C)C4=CC(=O)CC[C@@]4(C)[C@H]3CC[C@]21C,–,inactive
COc1ncc2nc(C)c(=O)n(CCC#N)c2n1,–,inactive
Cc1ccccc1-c1ccc2ncnc(NCc3cccs3)c2c1,–,10 µM (active)
O=C(CSc1ccc(Cl)cc1)Nc1ccc(N2CCN(c3ccccc3)CC2)c(F)c1,–,inactive
COc1ccc(S(=O)(=O)N2CCC(N3CCCCC3)CC2)cc1,–,0.316 µM (active)

SMILES,"activity, negative = inhibition",AC50
COCCn1c(=O)c(-c2cccs2)nc2cnc(N3CCN(C)CC3)nc21,–,inactive
CN(C)CCOC(=O)COc1ccc(Cl)cc1,–,inactive
CCc1ccc(OCC(=O)Nc2ccc(-c3nc4ccccc4o3)c(O)c2)cc1,–,inactive
O=C(CNC(=O)Cc1ccccc1)NCC(=O)OCc1ccccc1 (PhAc-Gly-Gly-OBn),–,inactive
COC(=O)[C@@]1(Cc2ccc(F)cc2)[C@@H]2C(=CC(=O)[C@H]2CC(=O)C(=O)N2CCCC2)CN1C(=O)c1ccccc1,–,inactive
Cc1ccc(C(=O)COC(=O)c2ccc3c(c2)C(=O)N(c2cccc4ncccc24)C3=O)cc1C,–,inactive
COc1cc(-c2nnc(SCC3(c4ccccc4)OCCO3)o2)cc(OC)c1OC,–,inactive
CC(C)CN1CCC2(CC1)CCN(C(=O)c1cc(C(F)(F)F)cc(C(F)(F)F)c1)CC2,–,inactive
COc1ccc(NC(=O)C23CC4CC(C2)CC(n2cnc(Br)n2)(C4)C3)c(C)c1,–,inactive
COc1ccc(CCNC(=O)C2CCN(S(=O)(=O)N3CC(C)CC(C)C3)CC2)cc1OC (stereo unspecified),–,inactive
O=C(O)C1CC2(C1)CC(C(=O)O)C2 (stereo unspecified),10.8% [at 11.4 µM] (inactive),–
Cn1cc(-c2nc3cnc(Oc4ccccc4)nc3n(CCC#N)c2=O)c2ccccc21,–,inactive
O=c1[nH]ccc2c(O)cccc12,–,inactive
CCOC(=O)c1ccc(Nc2nc(C(=O)OCC)nc3ccccc23)cc1,–,3.98 µM (active)
O=C(OCc1ccc(Cl)cc1Cl)c1cccnc1Cl,–,15.8 µM (active)
CCC(=O)O[C@H](CC(=O)O)C[N+](C)(C)C,–,inactive
C#CCCCO/N=C1/C[C@@H](O)[C@@H](O)[C@@H]2[C@@H]3C(=O)N(C4CCCCC4)C(=O)[C@H]3CC[C@@H]12,13% [at 11.4 µM] (inactive),–
COC(=O)COc1ccc(/C=C2/SC(=O)N(CC(=O)N3CCCC3)C2=O)cc1Br,–,inactive
COc1ccc(S(=O)(=O)N(CC(=O)NCC2CCCO2)c2ccc(F)cc2)cc1OC (stereo unspecified),–,inactive
COc1cccc2c1OC1(C)CC2/C(=C(\C)O)C(=O)N1 (stereo unspecified),–,inactive
COC(=O)C1=C(C)NC(C)=C([N+](=O)[O-])[C@H]1c1ccccc1C(F)(F)F,–,inactive
Cc1cccc(Cn2ncc(Cl)c(Cl)c2=O)c1,–,inactive
CCCC1S/C(=N/N=C/c2ccc(OC)cc2)N(Cc2ccc(OC)cc2)C1=O (stereo unspecified),–,inactive
COc1ccc(-c2nc3cnc(OC)nc3n(CCc3ccccc3)c2=O)cc1,–,inactive

SMILES,"activity, negative = inhibition",AC50
O=C(COc1ccccc1Cl)NC(=S)Nc1cccc(NC(=O)c2ccccc2Cl)c1,–,inactive
CCSC(N)=Nc1ccc(C(F)(F)F)cc1,–,inactive
Cc1cc(C)cc(NC(=O)CCc2nc3ccccc3[nH]2)c1,–,inactive
CCN(CC)C(=O)c1sc2[nH]c(=S)n(-c3ccccc3)c(=O)c2c1C,–,inactive
CC(C)CNS(=O)(=O)c1cc(C(=O)N2CC(C)OC(C)C2)c(Cl)cc1Cl (stereo unspecified),–,inactive
OC1(c2ccc(OC(F)F)cc2)CSC(=Nc2cccnc2)N1C1CC1 (stereo unspecified),–,2 µM (active)
COc1ccc(C(=O)N2CCC3(CCN(Cc4ccc(C#N)cc4)CC3)CC2)cc1,–,inactive
Cc1cc2c(cc1S(N)(=O)=O)S(=O)(=O)CCC2,–,inactive
CN(C)Cc1ccccc1-c1cncnc1NCc1cccnc1,–,6.31 µM (active)
CC1=C[N+](=O)c2ccccc2[N+]1=O,22.3% [at 11.4 µM] (inactive),–
CCOC(=O)c1cnc(N(C)C)nc1SC(=N)N,-3.04% [at 11.4 µM] (inactive),–
O=C(Nc1ccc(Cl)cc1)OCc1cc(-c2ccccc2Cl)on1,–,inactive
Cc1ccc(-c2ccc(CCC(=O)O)n2CC2CCCO2)cc1 (stereo unspecified),–,inactive
O=C(NCc1ccccc1)C12CN(Cc3ccccc3)CC1C(c1cccc([N+](=O)[O-])c1)=NO2 (stereo unspecified),–,5.01 µM (active)
FC(F)(F)c1ccccc1-c1nc(Nc2ccncc2)c2ccccc2n1,–,25.1 µM (active)
CCCc1cc2c(n1CCc1ccc(Cl)cc1)C(C)C1CN(C(=O)c3ccccc3)C(C)(C(=O)OC)C21 (stereo unspecified),–,5.01 µM (active)
CCOC(=O)CSc1cc(C(F)(F)F)nc(-c2ccccn2)n1,–,inactive
O=C1CCCc2ccccc2N1Cc1cccc(Cl)c1,–,inactive
COc1ccc2c(c1)C(=O)N(c1ccccc1)C(=O)C2,–,inactive
CNC(=O)NC(=O)CSc1nnc(-c2ccco2)n1Cc1ccccc1,–,inactive
COc1ccc(NC(=O)COC(=O)c2c(-c3ccccc3)noc2C)cc1,–,inactive
CC(C)NC(=O)CC(=O)N/N=C/c1ccc(F)cc1,–,inactive
O=S1(=O)[C@H]([C@H]2CC3c4ccccc4C2c2ccccc23)[C@@H](N2CCCCC2)[C@@H]1c1ccccc1,–,3.16 µM (active)
